Results as given in PubChem BioAssay (EPA / NIEHS).
The source made the active and inactive calls. How the source made its calls: active means hit-call score of the fitted dose curve at least 0.9, where 1 is the maximum; inactive means score below 0.9.

Experiments:
[1] = ATG_CRE_CIS: Attagene CIS-FACTORIAL HepG2 Assay for human cAMP Responsive Element (CRE) binding protein 3 (AID 2282926); details: HepG2 CRE cis-reporter, Attagene multiplexed mRNA; actives raise or lower the signal
Outline: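 HepG2 cells transiently transfected with a multiplexed reporter library (CRE-driven unit among them) were dosed for 24 h. Reporter mRNA was quantified by RT-PCR, fluorescent labelling, HpaI digestion and capillary electrophoresis, with bidirectional fitting against DMSO baseline.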

[2] = ATG_DR4_LXR_CIS: Attagene CIS-FACTORIAL HepG2 Assay for human Liver X Receptor (LXR), DR4 submotif (AID 2282929); details: HepG2 Attagene DR4 cis-reporter, mRNA transcription; actives raise or lower the signal
Outline: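 Transiently transfected HepG2 liver cells; cis-regulated reporters; 24 h dosing. RT-PCR plus CE read-out of reporter mRNA. DMSO baseline, bidirectional curve fitting.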

[3] = ATG_AP_2_CIS: Attagene CIS-FACTORIAL HepG2 Assay for human Activator Protein 2 (AP-2) (AID 2282932); details: HepG2 AP-2 cis-reporter, Attagene transcription factor profiling; actives raise or lower the signal
Outline: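 Step one: transient transfection of HepG2 with reporter transcription units. Step two: 24 h chemical exposure. Step three: RNA extraction, RT-PCR, labelled fragment analysis by capillary electrophoresis; DMSO serves as baseline.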

[4] = ATG_BRE_CIS: Attagene CIS-FACTORIAL HepG2 Assay for human Bone Morphogenetic Protein (BMP) Response Element (BRE) (AID 2282933); details: HepG2 BMP response element reporter, Attagene transcription factor profiling; actives raise or lower the signal
Outline: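 Endogenous transcription factor activity read in transiently transfected HepG2 cells after 24 h chemical exposure. Bidirectional curve fitting against DMSO; readout is reporter transcript level by RT-PCR with capillary electrophoresis of labelled products.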

[5] = molecular target: Transcription factor E2F1 (Homo sapiens) (UniProt Q01094); experiment: ATG_E2F_CIS: Attagene CIS-FACTORIAL HepG2 Assay for human E2F Transcription Factor 1 (AID 2282935); details: HepG2 Attagene cis-reporter, E2F reporter RNA transcripts; actives raise or lower the signal
Outline: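 Total RNA from 24 h-treated, reporter-transfected HepG2 cells undergoes DNase I treatment, oligo(dT) reverse transcription, PCR and 6-FAM primer extension before capillary electrophoresis.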

[6] = ATG_E_Box_CIS: Attagene CIS-FACTORIAL HepG2 Assay for human Enhancer Box (E-box) (AID 2282936); details: HepG2 E-box cis-reporter transcription, actives raise or lower the signal
Outline: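 DMSO served as negative control and baseline for bidirectional fitting. Human hepatoma HepG2 cells, transiently transfected with cis-reporter constructs, were dosed 24 h; reporter mRNA read by RT-PCR and capillary electrophoresis.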

[7] = ATG_M_19_CIS: Attagene CIS-FACTORIAL HepG2 Assay for M19 Transcription Factor (Internal Marker) (AID 2282939); details: HepG2 Attagene CIS-FACTORIAL M19 internal marker reporter; actives raise or lower the signal
Outline: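 Internal marker readout, fitted in both directions against DMSO, from HepG2 cells carrying transfected cis-element reporter constructs; RT-PCR and capillary electrophoresis of reporter mRNA after 24 h exposure.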

[8] = ATG_Ets_CIS: Attagene CIS-FACTORIAL HepG2 Assay for human Erythroblast Transformation Specific (ETS) (AID 2282941); details: HepG2 ETS cis-reporter transcription, actives raise or lower the signal
Outline: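 HepG2 cells transiently transfected with cis-promoter reporter transcription units were dosed for 24 h; reporter mRNA was measured by RT-PCR, 6-FAM primer extension, HpaI digestion and capillary electrophoresis, with bidirectional fitting against DMSO baseline.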

[9] = molecular target: Hepatocyte nuclear factor 3-beta (Homo sapiens) (UniProt Q9Y261); experiment: ATG_FoxA2_CIS: Attagene CIS-FACTORIAL HepG2 Assay for human Forkhead box A2 (FOXA2) (AID 2282942); details: HepG2 cis-reporter transcription factor activity, 24 h; actives raise or lower the signal
Outline: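 Multiplexed cis-element reporter assay in transiently transfected HepG2. Twenty-four hours post-dosing, RNA was reverse-transcribed, amplified, FAM-labelled, HpaI-digested and separated by CE. Activity gain or loss relative to DMSO.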

[10] = ATG_FoxO_CIS: Attagene CIS-FACTORIAL HepG2 Assay for human Forkhead box O (FoxO) (AID 2282943); details: HepG2 Attagene cis-reporter, FoxO element, mRNA; actives raise or lower the signal
Outline: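 Human hepatoma HepG2 cells carry transiently introduced reporter transcription units controlled by cis promoter elements. Chemical treatment lasted 24 h, and mRNA signal was compared with DMSO.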

[11] = ATG_GATA_CIS: Attagene CIS-FACTORIAL HepG2 Assay for human GATA Binding Protein (AID 2282944); details: HepG2 GATA cis-element reporter, Attagene multiplex mRNA; actives raise or lower the signal
Outline: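 Reporter transcripts from a GATA cis-regulated unit, among multiplexed reporters in transfected HepG2 cells, were measured by RT-PCR with capillary electrophoresis after 24 h dosing. Induction or loss scored relative to DMSO.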

[12] = ATG_M_32_CIS: Attagene CIS-FACTORIAL HepG2 Assay for M32 Transcription Factor (Internal Marker) (AID 2282949); details: HepG2 Attagene cis-factorial M32 reporter, mRNA; actives raise or lower the signal;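 further: background control marker of the multiplexed CIS panel rather than a real target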
Outline: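 Internal background marker read-out: RT-PCR/capillary electrophoresis fluorescence of reporter transcripts from transiently transfected HepG2 cells after 24 h chemical exposure. Activity fitted bidirectionally relative to DMSO negative control.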

[13] = ATG_PXRE_CIS: Attagene CIS-FACTORIAL HepG2 Assay for human Pregnane X Receptor Element (PXRE) (AID 2282957); details: HepG2 Attagene CIS-FACTORIAL PXRE reporter, mRNA; actives raise or lower the signal
Outline: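 HepG2 cells transiently transfected with cis-regulated multiple reporter transcription units; endogenous factor activity measured as reporter mRNA 24 h after dosing. RT-PCR, fluorescent primer extension, HpaI digestion, capillary electrophoresis; bidirectional fit versus DMSO baseline.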

[14] = ATG_Sox_CIS: Attagene CIS-FACTORIAL HepG2 Assay for human SRY-box transcription factor (SOX) (AID 2282960); details: HepG2 Attagene cis-factorial SOX reporter, mRNA; actives raise or lower the signal
Outline: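 Fluorescence-labelled cDNA fragments from reporter transcripts, sized by CE, give the signal. Cells: HepG2, transiently transfected with cis-regulated reporter units. Exposure 24 h; DMSO negative control; bidirectional curve fitting.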

[15] = molecular target: Transcription factor Sp1 (Homo sapiens) (UniProt P08047); experiment: ATG_Sp1_CIS: Attagene CIS-FACTORIAL HepG2 Assay for human Specificity Protein 1 (Sp1) (AID 2282961); details: HepG2 Sp1 cis-reporter transcription, actives raise or lower the signal
Outline: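 Chemicals are dosed onto HepG2 cells transfected with multiple cis-promoter reporter constructs, and after 24 h reporter RNA is reverse-transcribed, PCR-amplified and resolved by capillary electrophoresis for fluorescence quantitation; activity is scored up or down against DMSO.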

[16] = ATG_SREBP_CIS: Attagene CIS-FACTORIAL HepG2 Assay for human Sterol Regulatory Element Binding (SREBP) (AID 2282962); details: HepG2 Attagene cis-factorial SREBP reporter, mRNA; actives raise or lower the signal
Outline: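 HepG2 cells transiently transfected with multiplexed cis-element reporter units report endogenous transcription factor activity. After 24 h of chemical exposure, reporter mRNA was quantified by RT-PCR, 6-FAM labelling, HpaI digestion and capillary electrophoresis; bidirectional fits used DMSO as baseline.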

[17] = molecular target: Signal transducer and activator of transcription 3 (Homo sapiens) (UniProt P40763); experiment: ATG_STAT3_CIS: Attagene CIS-FACTORIAL HepG2 Assay for human Signal Transducer and Activator of Transcription 3 (STAT3) (AID 2282963); details: HepG2, Attagene cis-factorial STAT3 reporter transcription; actives raise or lower the signal
Outline: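 After a 24 h compound incubation, total RNA from MRTU-transfected HepG2 cells was converted to cDNA and reporter sequences PCR-amplified, labelled and profiled by capillary electrophoresis. Gain and loss of signal were referenced to DMSO.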

[18] = ATG_TA_CIS: Attagene CIS-FACTORIAL HepG2 Assay for human TA Basal Promoter (AID 2282964); details: HepG2 Attagene CIS-factorial TA basal promoter reporter; actives raise or lower the signal
Outline: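 Background-control readout: TA basal promoter reporter mRNA, fitted in both directions relative to DMSO. Measured by RT-PCR and capillary electrophoresis 24 hours after treating HepG2 human liver cells transiently carrying multiplexed cis-regulated reporter constructs.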

[19] = ATG_TCF_b_cat_CIS: Attagene CIS-FACTORIAL HepG2 Assay for human T-Cell-Factor with beta-catenin (TCF/b-cat) (AID 2282965); details: HepG2 TCF/beta-catenin cis-reporter transcription, actives raise or lower the signal
Outline: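 Measured: reporter mRNA in HepG2 transiently transfected with cis-promoter reporter units, 24 h after chemical addition. Fitting was bidirectional, DMSO as negative control.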

[20] = ATG_TGFb_CIS: Attagene CIS-FACTORIAL HepG2 Assay for human Transforming Growth Factor (TGF) (AID 2282967); details: HepG2 Attagene CIS TGFb reporter, mRNA transcription; actives raise or lower the signal
Outline: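 Endogenous TGFB1-linked transcription factor activity read as reporter mRNA via RT-PCR and capillary electrophoresis, 24 h after dosing transiently transfected HepG2 cells. Gain or loss of signal fitted relative to DMSO.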

Hepatocyte nuclear factor 3-beta (Homo sapiens), sequence (Q9Y261 whole entry, looked up): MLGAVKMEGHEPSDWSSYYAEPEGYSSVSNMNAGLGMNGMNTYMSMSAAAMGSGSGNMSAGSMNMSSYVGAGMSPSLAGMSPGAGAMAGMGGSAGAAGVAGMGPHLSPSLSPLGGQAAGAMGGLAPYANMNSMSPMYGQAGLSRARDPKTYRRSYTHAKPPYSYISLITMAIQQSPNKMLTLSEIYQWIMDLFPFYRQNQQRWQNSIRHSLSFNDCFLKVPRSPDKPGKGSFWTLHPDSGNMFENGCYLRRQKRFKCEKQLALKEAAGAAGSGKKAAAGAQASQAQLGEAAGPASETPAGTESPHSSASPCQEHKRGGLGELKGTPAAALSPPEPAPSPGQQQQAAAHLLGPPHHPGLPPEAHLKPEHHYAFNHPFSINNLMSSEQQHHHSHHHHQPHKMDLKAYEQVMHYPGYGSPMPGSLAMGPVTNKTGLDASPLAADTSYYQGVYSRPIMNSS
Transcription factor E2F1 (Homo sapiens), sequence (Q01094 whole entry, looked up): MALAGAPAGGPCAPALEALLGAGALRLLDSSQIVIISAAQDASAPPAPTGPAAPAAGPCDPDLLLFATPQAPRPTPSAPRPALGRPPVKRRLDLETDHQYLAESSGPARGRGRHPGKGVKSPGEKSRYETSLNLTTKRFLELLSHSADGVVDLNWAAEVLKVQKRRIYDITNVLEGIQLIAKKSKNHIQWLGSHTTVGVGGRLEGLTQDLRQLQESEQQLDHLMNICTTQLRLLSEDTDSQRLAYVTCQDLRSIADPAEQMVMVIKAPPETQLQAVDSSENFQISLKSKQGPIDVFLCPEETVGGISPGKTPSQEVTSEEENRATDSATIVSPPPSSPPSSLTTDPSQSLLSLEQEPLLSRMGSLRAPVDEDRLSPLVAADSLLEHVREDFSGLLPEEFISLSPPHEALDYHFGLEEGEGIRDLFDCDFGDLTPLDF
Signal transducer and activator of transcription 3 (Homo sapiens), sequence (P40763 whole entry, looked up): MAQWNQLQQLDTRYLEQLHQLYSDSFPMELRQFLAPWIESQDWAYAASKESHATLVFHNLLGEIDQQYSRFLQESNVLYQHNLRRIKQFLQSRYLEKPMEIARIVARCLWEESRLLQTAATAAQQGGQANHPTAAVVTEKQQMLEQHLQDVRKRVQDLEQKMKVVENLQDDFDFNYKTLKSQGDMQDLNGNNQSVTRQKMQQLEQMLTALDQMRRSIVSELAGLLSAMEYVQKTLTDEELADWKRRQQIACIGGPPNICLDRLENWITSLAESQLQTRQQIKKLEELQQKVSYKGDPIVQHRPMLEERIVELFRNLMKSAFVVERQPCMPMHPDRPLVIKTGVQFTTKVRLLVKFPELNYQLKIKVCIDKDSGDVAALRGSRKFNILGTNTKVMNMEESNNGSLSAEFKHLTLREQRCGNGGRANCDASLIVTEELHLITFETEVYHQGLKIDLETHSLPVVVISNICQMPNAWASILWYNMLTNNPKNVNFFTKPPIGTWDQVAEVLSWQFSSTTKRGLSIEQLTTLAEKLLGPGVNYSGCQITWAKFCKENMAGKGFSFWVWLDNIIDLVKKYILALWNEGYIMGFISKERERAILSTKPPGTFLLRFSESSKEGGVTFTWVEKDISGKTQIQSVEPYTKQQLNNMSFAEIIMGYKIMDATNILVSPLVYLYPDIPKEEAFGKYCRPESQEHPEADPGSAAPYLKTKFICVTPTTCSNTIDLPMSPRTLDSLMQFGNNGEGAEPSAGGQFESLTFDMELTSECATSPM
Transcription factor Sp1 (Homo sapiens), sequence (P08047 whole entry, looked up): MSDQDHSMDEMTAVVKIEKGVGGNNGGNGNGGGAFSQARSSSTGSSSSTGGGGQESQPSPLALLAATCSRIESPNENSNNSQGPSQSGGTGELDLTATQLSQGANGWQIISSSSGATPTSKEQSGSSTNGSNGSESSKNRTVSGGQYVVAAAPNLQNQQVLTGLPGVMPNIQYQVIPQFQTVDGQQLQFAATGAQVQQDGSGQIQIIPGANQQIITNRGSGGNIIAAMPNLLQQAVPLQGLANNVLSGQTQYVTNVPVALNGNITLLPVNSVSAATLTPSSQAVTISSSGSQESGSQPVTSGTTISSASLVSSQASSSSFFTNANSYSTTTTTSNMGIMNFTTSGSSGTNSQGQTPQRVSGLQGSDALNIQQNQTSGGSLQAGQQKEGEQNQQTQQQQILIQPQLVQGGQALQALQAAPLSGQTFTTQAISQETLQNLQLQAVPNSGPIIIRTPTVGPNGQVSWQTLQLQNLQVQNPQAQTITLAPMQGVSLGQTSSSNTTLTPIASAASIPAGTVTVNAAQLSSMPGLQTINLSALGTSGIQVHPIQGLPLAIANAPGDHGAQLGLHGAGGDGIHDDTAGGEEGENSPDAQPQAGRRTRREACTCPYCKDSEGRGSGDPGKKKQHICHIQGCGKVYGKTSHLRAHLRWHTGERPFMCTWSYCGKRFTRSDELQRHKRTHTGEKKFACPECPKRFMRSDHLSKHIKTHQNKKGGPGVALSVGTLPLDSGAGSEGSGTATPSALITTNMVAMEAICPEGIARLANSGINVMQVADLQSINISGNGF

O=P(O)(Oc1ccccc1)Oc1ccccc1
outcome [1]: inactive | outcome [2]: inactive | outcome [3]: inactive | outcome [4]: inactive | outcome [5]: inactive | outcome [6]: inactive | outcome [7]: inactive | outcome [8]: inactive | outcome [9]: inactive | outcome [10]: inactive | outcome [11]: inactive | outcome [12]: inactive | AC50 [13]: 74.2 µM (active) | outcome [14]: inactive | outcome [15]: inactive | outcome [16]: inactive | outcome [17]: inactive | outcome [18]: inactive | outcome [19]: inactive | outcome [20]: inactive

CCCCCc1cc(O)cc(O)c1
outcome [1]: inactive | AC50 [2]: 154 µM (active) | outcome [3]: inactive | outcome [4]: inactive | outcome [5]: inactive | AC50 [6]: 36.9 µM (active) | outcome [7]: inactive | outcome [8]: inactive | outcome [9]: inactive | outcome [10]: inactive | outcome [11]: inactive | outcome [12]: inactive | AC50 [13]: 9.47 µM (active) | outcome [14]: inactive | outcome [15]: inactive | outcome [16]: inactive | outcome [17]: inactive | AC50 [18]: 149 µM (active) | outcome [19]: inactive | outcome [20]: inactive

CCC(C)c1cc([N+](=O)[O-])cc([N+](=O)[O-])c1OC(=O)C=C(C)C (stereo not given)
outcome [1]: inactive | outcome [2]: inactive | outcome [3]: inactive | AC50 [4]: 8.06 µM (active) | AC50 [5]: 151 µM (active) | AC50 [6]: 17.7 µM (active) | outcome [7]: inactive | AC50 [8]: 100 µM (active) | outcome [9]: inactive | AC50 [10]: 57.3 µM (active) | outcome [11]: inactive | outcome [12]: inactive | AC50 [13]: 0.787 µM (active) | AC50 [14]: 53.7 µM (active) | AC50 [15]: 26.2 µM (active) | outcome [16]: inactive | AC50 [17]: 80.1 µM (active) | AC50 [18]: 100 µM (active) | AC50 [19]: 31.8 µM (active) | outcome [20]: inactive
